Drawing on a collection of fitness landscapes (doi:10.1038/s41467-024-54723-y), this text covers TetR repression strength for 105 sequences.

Over roughly 18,000 sequences, “TetR repression strength (sort-seq, GFP reporter)” has its median near 0.23; the highest 2% begin near 0.68. The list comes from a sample in which the highest values are over-represented; it also holds similar and randomly drawn sequences.

Chain of TetR (class B, Tn10) (P04483 whole entry): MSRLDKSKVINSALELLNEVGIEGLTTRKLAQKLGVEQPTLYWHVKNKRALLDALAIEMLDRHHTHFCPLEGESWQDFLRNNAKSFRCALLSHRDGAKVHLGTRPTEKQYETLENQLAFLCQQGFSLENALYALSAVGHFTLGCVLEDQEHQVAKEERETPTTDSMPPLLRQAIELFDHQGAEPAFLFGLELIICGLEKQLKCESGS

In this assay the target is TetR (class B, Tn10) (UniProt P04483). Put plainly: TetR repression strength (sort-seq, GFP reporter) (relative to tetO2 = 1); higher = stronger repression. The note with it: E. coli. In a few lines:
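E. coli SIG10-MAX carried a low-copy plasmid library with eight randomized operator positions between a constitutive promoter and sfGFP, with TetR constitutively expressed. Cells grew 5 h at 37 °C in LB with 50 µg/mL chloramphenicol, then 10^6 cells were FACS-sorted into 13 fluorescence bins, each Illumina-sequenced. Repression strength is the top bin index plus one minus the read-weighted mean bin, divided by the wild-type operator value. Three independent transformations; variants with ≥30 reads in all replicates and CV ≤0.5 were averaged.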
TCCCCGTAAGTGAGAGAGA showed a TetR repression strength of 0.149.
TCCCCACAAGTATCAGAGA showed a TetR repression strength of 0.752.
Regarding TCCCCTGTAGTAGGGGAGA, the TetR repression strength was 0.261.
Next, TCCCTGGTAGTTAGAGAGA: 0.821; TCCCGACTAGTAACTGAGA: 0.613; TCCCAGTGAGTTGGAGAGA: 0.303.
Turning to TCCCGGACAGTTGGAGAGA, the TetR repression strength was 0.299.
The sequence TCCCTATTAGTGAGAGAGA had a TetR repression strength of 0.631.
In turn, TCCCGCGAAGTAAGCGAGA displayed a TetR repression strength of 0.151.
Next, TCCCTGTGAGTCGCAGAGA: 0.172; TCCCTATCAGTGATAGAGA: 1; TCCCTGTCAGTGTCGGAGA: 0.388.
As for TCCCTTCGAGTCCGAGAGA, the TetR repression strength is 0.228.
TCCCTATTAGTAGTGGAGA gave a TetR repression strength of 0.683.
Next, TCCCGATGAGTTAGGGAGA: 0.296; TCCCGGTAAGTGAAGGAGA: 0.14; TCCCCCGGAGTTTATGAGA: 0.801.
Turning to TCCCCATAAGTACAAGAGA, the TetR repression strength was found to be 0.446.
Regarding TCCCGACCAGTGACAGAGA, the TetR repression strength was 0.644.
Regarding TCCCGGGTAGTCAAGGAGA, the TetR repression strength came out at 0.296.
Turning to TCCCAGGGAGTAGCGGAGA, the TetR repression strength is 0.159.
TCCCTATCAGTGACAGAGA showed a TetR repression strength of 0.863.
Consider TCCCGATCAGTTAGGGAGA, for which the TetR repression strength was determined as 0.313.
TCCCTAAAAGTGGAAGAGA yielded a TetR repression strength of 0.104.
In turn, TCCCGTCAAGTGTCCGAGA showed a TetR repression strength of 0.279.
Regarding TCCCGGATAGTGATCGAGA, the TetR repression strength stood at 0.33.
Regarding TCCCTTCTAGTCCTCGAGA, the TetR repression strength was 0.421.
Next, TCCCGCTTAGTGTCAGAGA: 0.634; TCCCTGCCAGTTCATGAGA: 0.0931.
TCCCCACCAGTCAATGAGA gave a TetR repression strength of 0.315.
As to TCCCAGCGAGTACGTGAGA, the TetR repression strength came to 0.134.
TCCCTGAAAGTATACGAGA returned a TetR repression strength of 0.205.
Sequence TCCCAGGCAGTGTGTGAGA came in with a TetR repression strength of 0.207.
As to TCCCATTGAGTTCGGGAGA, the TetR repression strength turned out to be 0.851.
With TCCCTTGCAGTCAATGAGA, the TetR repression strength stood at 0.251.
As for TCCCCCCGAGTACGTGAGA, the TetR repression strength came to 0.839.
Next, TCCCTATCAGTGGAAGAGA: 0.722; TCCCAGGGAGTAAAGGAGA: 0.188.
TCCCACTCAGTGCATGAGA registered a TetR repression strength of 0.218.
The sequence TCCCAAAGAGTGGGGGAGA yielded a TetR repression strength of 0.217.
Sequence TCCCGCCTAGTCACTGAGA had a TetR repression strength of 0.682.
TCCCTTCAAGTGTCAGAGA came in with a TetR repression strength of 0.303.
As for TCCCTTATAGTCTCGGAGA, the TetR repression strength came to 0.214.
Next, TCCCGCAGAGTGTAGGAGA: 0.191; TCCCTTGCAGTTATAGAGA: 0.461.
Turning to TCCCTCTCAGTGATAGAGA, the TetR repression strength was determined as 0.866.
Consider TCCCCCGCAGTCCCTGAGA, for which the TetR repression strength stood at 0.333.
Consider TCCCAGCAAGTCATGGAGA, for which the TetR repression strength stood at 0.401.
Next, TCCCTATCAGTAATAGAGA: 0.878; TCCCGGTCAGTAGGCGAGA: 1.01; TCCCTGCTAGTGATAGAGA: 0.638.
TCCCTGCAAGTCTAGGAGA had a TetR repression strength of 0.171.
In turn, TCCCAATCAGTCAAAGAGA displayed a TetR repression strength of 0.676.
Next, TCCCTAGCAGTTGAGGAGA: 0.0558; TCCCGTCAAGTACCCGAGA: 0.325; TCCCTGTTAGTTGTAGAGA: 0.271.
TCCCATATAGTTTGGGAGA showed a TetR repression strength of 0.175.
In turn, TCCCCATTAGTGGAGGAGA showed a TetR repression strength of 0.275.
With TCCCCAGTAGTAGTGGAGA, the TetR repression strength is 0.246.
Regarding TCCCGTGCAGTAATCGAGA, the TetR repression strength came to 0.749.
In turn, TCCCTGGAAGTGTTCGAGA showed a TetR repression strength of 0.277.
On to TCCCTGACAGTAGTAGAGA, for which the TetR repression strength came to 0.541.
Next, TCCCGTTGAGTATATGAGA: 0.229; TCCCATGAAGTAAGGGAGA: 0.284.
Sequence TCCCGCGTAGTGGTTGAGA gave a TetR repression strength of 0.826.
Regarding TCCCCTGCAGTGGGGGAGA, the TetR repression strength is 0.225.
Next, TCCCACGAAGTGCCTGAGA: 0.486; TCCCTGTCAGTTATAGAGA: 0.649; TCCCCTAGAGTTGAGGAGA: 0.239.
In turn, TCCCGCTGAGTTAGGGAGA gave a TetR repression strength of 0.929.
For TCCCGTATAGTCGGGGAGA, the TetR repression strength turned out to be 0.216.
TCCCGAATAGTATCAGAGA came in with a TetR repression strength of 0.207.
Regarding TCCCTATCAGTGGCAGAGA, the TetR repression strength came out at 0.771.
In the case of TCCCGGTGAGTGAAAGAGA, the TetR repression strength was 0.347.
As to TCCCCGACAGTGACTGAGA, the TetR repression strength stood at 0.207.
TCCCTTCCAGTTACCGAGA had a TetR repression strength of 0.351.
In turn, TCCCTAGTAGTTGTTGAGA registered a TetR repression strength of 0.308.
Next, TCCCGTTTAGTGGGTGAGA: 0.306.
TCCCAACAAGTGTTCGAGA: the TetR repression strength stood at 0.0254.
In turn, TCCCCTAGAGTGGGGGAGA displayed a TetR repression strength of 0.195.
Consider TCCCCCGGAGTAGAGGAGA, for which the TetR repression strength is 0.187.
The sequence TCCCGTGGAGTACTAGAGA yielded a TetR repression strength of 0.229.
The sequence TCCCGGTTAGTTACGGAGA yielded a TetR repression strength of 0.211.
Sequence TCCCGGGAAGTCTGGGAGA gave a TetR repression strength of 1.24.
The sequence TCCCGATGAGTGCTCGAGA had a TetR repression strength of 0.361.
TCCCGGCAAGTTAGTGAGA gave a TetR repression strength of 0.0764.
Next, TCCCGTCAAGTGCTTGAGA: 0.848; TCCCGATAAGTCAGTGAGA: 0.747.
With TCCCTAAAAGTCTACGAGA, the TetR repression strength was 0.16.
Next, TCCCACGGAGTGGTGGAGA: 0.11.
As to TCCCGTGGAGTGCCTGAGA, the TetR repression strength came to 0.0904.
Consider TCCCCAGCAGTTTAGGAGA, for which the TetR repression strength turned out to be 0.207.
Sequence TCCCTCACAGTGGTAGAGA came in with a TetR repression strength of 0.157.
Next, TCCCGGGCAGTCGTGGAGA: 0.285.
As to TCCCCCCGAGTAAGTGAGA, the TetR repression strength is 0.278.
In the case of TCCCTGCAAGTTGATGAGA, the TetR repression strength was found to be 0.246.
Next, TCCCAGCTAGTGAACGAGA: 0.379; TCCCATGGAGTTCGGGAGA: 0.228; TCCCGTGCAGTCGTCGAGA: 0.216.
Turning to TCCCCACTAGTTAAGGAGA, the TetR repression strength amounted to 0.225.
For the sequence TCCCTGGCAGTCGGGGAGA, the TetR repression strength turned out to be 0.473.
On to TCCCTTCCAGTGATAGAGA, for which the TetR repression strength was 0.668.
In turn, TCCCGCAGAGTATGTGAGA yielded a TetR repression strength of 0.171.
Sequence TCCCGCTGAGTTACGGAGA displayed a TetR repression strength of 0.652.
On to TCCCCGTTAGTTTTGGAGA, for which the TetR repression strength is 0.104.
